Test results published in PubChem BioAssay AID1159580 (chemical genetic matrix, 2015).
In all, about 5,500 compounds went through this assay and about 2,000 (36%) were called active. Inconclusive results (about 18%) are left out. Rule as the data show it: active = normalized growth mostly below about 0.91 (no sharp cut-off); inconclusive = no clear call, values can overlap the other calls; inactive = mostly above about 0.92. This is one part of the list.

Assay: chemical genetic growth profiling, strain panel (AID 1159580);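 also: tested at 20 µM; growth read once vehicle control cultures reached saturation at 30 °C; 1 = growth at the plate median or of vehicle wells; lower values mean less growth of the strain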
Conditions: growth OD

Measured: normalized growth

NS(=O)(=O)c1cc(C2(O)NC(=O)c3ccccc32)ccc1Cl (stereo unspecified)
inactive: S. cerevisiae deletion strains, locus YJR075W, strain HOC1, hits give low values 1.03 | S. cerevisiae deletion strains, locus YKL009W, strain mrt4, hits give low values 1.01 | S. cerevisiae deletion strains, locus YKL068W, hits give low values 1.01 | S. cerevisiae deletion strains, locus YKL085W, strain MDH1 (second series), hits give low values 1.01 | S. cerevisiae deletion strains, locus YKL085W, strain MDH1, hits give low values 1.01 | S. cerevisiae deletion strains, locus YKL160W, strain elf1, hits give low values 0.991 | S. cerevisiae deletion strains, locus YKL190W, strain CNB1, hits give low values 1.01 | S. cerevisiae deletion strains, locus YKR001C, strain vps1, hits give low values 1.02 | S. cerevisiae deletion strains, locus YKR026C, strain gcn3, hits give low values 0.978 | S. cerevisiae deletion strains, locus YKR091W, strain srl3, hits give low values 0.987 | S. cerevisiae deletion strains, locus YLL001W, strain dnm1, hits give low values 0.972 | S. cerevisiae deletion strains, locus YLL026W, hits give low values 0.988 | S. cerevisiae deletion strains, locus YLL041C, strain sdh2, hits give low values 0.981 | S. cerevisiae deletion strains, locus YLR027C, strain aat2, hits give low values 0.994 | S. cerevisiae deletion strains, locus YLR039C, strain RIC1, hits give low values 1.01 | S. cerevisiae deletion strains, locus YLR058C, strain SHM2, hits give low values 1.03 | S. cerevisiae deletion strains, locus YLR102C, strain apc9, hits give low values 1.01 | S. cerevisiae deletion strains, locus YLR113W, strain HOG1, hits give low values 0.969 | S. cerevisiae deletion strains, locus YLR221C, strain rsa3, hits give low values 0.981 | S. cerevisiae deletion strains, locus YLR258W, strain gsy2, hits give low values 0.999 | S. cerevisiae deletion strains, locus YLR262C, strain YPT6 (second series), hits give low values 1.01 | S. cerevisiae deletion strains, locus YLR262C, strain YPT6, hits give low values 1.04 | S. cerevisiae deletion strains, locus YLR268W, strain sec22, hits give low values 1.03 | S. cerevisiae deletion strains, locus YLR320W, strain mms22, hits give low values 0.976 | S. cerevisiae deletion strains, locus YLR330W, strain CHS5, hits give low values 1.02 | S. cerevisiae deletion strains, locus YLR342W, strain FKS1 (second series), hits give low values 1.01 | S. cerevisiae deletion strains, locus YLR342W, strain FKS1, hits give low values 0.987 | S. cerevisiae deletion strains, locus YLR357W, strain rsc2, hits give low values 1 | S. cerevisiae deletion strains, locus YLR370C, strain arc18, hits give low values 0.986 | S. cerevisiae deletion strains, locus YLR371W, strain rom2, hits give low values 1.02 | S. cerevisiae deletion strains, locus YLR384C, strain iki3, hits give low values 0.987 | S. cerevisiae deletion strains, locus YLR418C, strain cdc73, hits give low values 1.03 | S. cerevisiae deletion strains, locus YML016C, strain PPZ1, hits give low values 1.01 | S. cerevisiae deletion strains, locus YML032C, strain rad52, hits give low values 1.02 | S. cerevisiae deletion strains, locus YML120C, strain ndi1, hits give low values 0.983 | S. cerevisiae deletion strains, locus YML124C, strain tub3, hits give low values 1.02 | S. cerevisiae deletion strains, locus YMR058W, strain fet3, hits give low values 1.01 | S. cerevisiae deletion strains, locus YMR078C, strain ctf18, hits give low values 1.02 | S. cerevisiae deletion strains, locus YMR125W, strain sto1, hits give low values 1.01 | S. cerevisiae deletion strains, locus YMR129W, hits give low values 0.985 | S. cerevisiae deletion strains, locus YMR205C, strain PFK2, hits give low values 0.99 | S. cerevisiae deletion strains, locus YMR223W, strain ubp8, hits give low values 1.02 | S. cerevisiae deletion strains, locus YMR231W, strain pep5, hits give low values 0.994 | S. cerevisiae deletion strains, locus YMR263W, strain SAP30, hits give low values 1.01 | S. cerevisiae deletion strains, locus YMR307W, strain GAS1, hits give low values 0.984 | S. cerevisiae deletion strains, locus YNL067W, strain RPL9B, hits give low values 1.02 | S. cerevisiae deletion strains, locus YNL071W, strain lat1, hits give low values 0.989 | S. cerevisiae deletion strains, locus YNL153C, strain GIM3, hits give low values 1.02 | S. cerevisiae deletion strains, locus YNL183C, strain NPR1, hits give low values 0.948 | S. cerevisiae deletion strains, locus YNL209W, strain ssb2, hits give low values 0.997 | S. cerevisiae deletion strains, locus YNL233W, strain BNI4, hits give low values 1.02 | S. cerevisiae deletion strains, locus YNL248C, strain rpa49, hits give low values 1.02 | S. cerevisiae deletion strains, locus YNL250W, strain rad50, hits give low values 0.992 | S. cerevisiae deletion strains, locus YNL271C, strain bni1, hits give low values 1.02 | S. cerevisiae deletion strains, locus YNL298W, strain CLA4, hits give low values 1.03 | S. cerevisiae deletion strains, locus YNL307C, strain MCK1, hits give low values 1.02 | S. cerevisiae deletion strains, locus YNL322C, strain KRE1 (second series), hits give low values 0.983 | S. cerevisiae deletion strains, locus YNL322C, strain KRE1, hits give low values 1 | S. cerevisiae deletion strains, locus YNR049C, strain mso1, hits give low values 0.997 | S. cerevisiae deletion strains, locus YNR052C, strain pop2, hits give low values 1.01 | S. cerevisiae deletion strains, locus YOL006C, strain TOP1, hits give low values 1.1 | S. cerevisiae deletion strains, locus YOL012C, strain htz1 1.12 | S. cerevisiae deletion strains, locus YOL147C, strain pex11, hits give low values 1.01 | S. cerevisiae deletion strains, locus YOR001W, strain rrp6, hits give low values 0.987 | S. cerevisiae deletion strains, locus YOR061W, strain CKA2, hits give low values 1.01 | S. cerevisiae deletion strains, locus YOR069W, strain VPS5, hits give low values 1.01 | S. cerevisiae deletion strains, locus YOR070C, strain gyp1, hits give low values 0.991 | S. cerevisiae deletion strains, locus YOR080W, strain dia2, hits give low values 0.976 | S. cerevisiae deletion strains, locus YOR083W, strain WHI5, hits give low values 0.98 | S. cerevisiae deletion strains, locus YOR106W, strain vam3, hits give low values 1.01 | S. cerevisiae deletion strains, locus YOR136W, strain idh2, hits give low values 1.03 | S. cerevisiae deletion strains, locus YOR144C, strain elg1, hits give low values 1.02 | S. cerevisiae deletion strains, locus YOR184W, strain ser1, hits give low values 1.03 | S. cerevisiae deletion strains, locus YOR231W, strain MKK1, hits give low values 0.976 | S. cerevisiae deletion strains, locus YOR265W, strain rbl2, hits give low values 0.993 | S. cerevisiae deletion strains, locus YOR270C, strain vph1, hits give low values 1.01 | S. cerevisiae deletion strains, locus YOR290C, strain snf2, hits give low values 0.986 | S. cerevisiae deletion strains, locus YOR316C, strain cot1, hits give low values 1.02 | S. cerevisiae deletion strains, locus YPL051W, strain arl3, hits give low values 0.981 | S. cerevisiae deletion strains, locus YPL055C, strain LGE1, hits give low values 1.02 | S. cerevisiae deletion strains, locus YPL078C, strain atp4, hits give low values 0.984 | S. cerevisiae deletion strains, locus YPL106C, strain sse1, hits give low values 0.948 | S. cerevisiae deletion strains, locus YPL240C, strain hsp82, hits give low values 0.99 | S. cerevisiae deletion strains, locus YPL241C, strain CIN2, hits give low values 1.01 | S. cerevisiae deletion strains, locus YPL256C, strain CLN2, hits give low values 0.96 | S. cerevisiae deletion strains, locus YPR119W, strain clb2, hits give low values 1.01 | S. cerevisiae deletion strains, locus YPR141C, strain kar3, hits give low values 1.03 | S. cerevisiae deletion strains, locus YPR163C, strain tif3, hits give low values 1.01 | S. cerevisiae deletion strains, locus YPR167C, strain met16, hits give low values 1.02 | S. cerevisiae deletion strains, strain wtn01, hits give low values 1.04 | S. cerevisiae strains, strain wild type, hits give low values 1.01
